# Rows were chosen to be rich in hits. Some 7.5% of all compounds tested hit in one or more screens of this group.
# ELG1 repair inh – blocks ELG1-dependent DNA repair in HEK293T cells; HEK293T ELG1-luciferase reporter, luminescence, 16 h; DNA damage induced by 5-fluorouridine; Potency, µM (series often up to 46.1 µM), for inactives: at the highest dose activity change, negative = inhibition, usual class: inhibitors; hit rate 2.3% among 330,000; also: potency is read from the fitted curve at half-maximal effect; nearly all actives have a fitted effect of over 55% in size
#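 Reporter activity after DNA damage by 5-fluorouridine is monitored. Compound-treated cells incubate 16 hr at 37 °C, then ONE-Glo is added for 30 min before luminescence reading.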
# RORg inh – inhibitors of mouse ROR gamma transcriptional activity; hit rate 5.4% among 310,000; P51450; Drosophila S2 Gal4-RORgamma UAS-luciferase reporter, 20 h; Potency, µM (titrated, usually from 53.6 µM), for inactives: at the highest dose activity change, negative = inhibition, hits mostly inhibitors; also: potency is read from the fitted curve at half-maximal effect; nearly all actives have a fitted effect of over 60% in size
# Target sequence (P51450 whole entry, looked up, the tested form may be a part): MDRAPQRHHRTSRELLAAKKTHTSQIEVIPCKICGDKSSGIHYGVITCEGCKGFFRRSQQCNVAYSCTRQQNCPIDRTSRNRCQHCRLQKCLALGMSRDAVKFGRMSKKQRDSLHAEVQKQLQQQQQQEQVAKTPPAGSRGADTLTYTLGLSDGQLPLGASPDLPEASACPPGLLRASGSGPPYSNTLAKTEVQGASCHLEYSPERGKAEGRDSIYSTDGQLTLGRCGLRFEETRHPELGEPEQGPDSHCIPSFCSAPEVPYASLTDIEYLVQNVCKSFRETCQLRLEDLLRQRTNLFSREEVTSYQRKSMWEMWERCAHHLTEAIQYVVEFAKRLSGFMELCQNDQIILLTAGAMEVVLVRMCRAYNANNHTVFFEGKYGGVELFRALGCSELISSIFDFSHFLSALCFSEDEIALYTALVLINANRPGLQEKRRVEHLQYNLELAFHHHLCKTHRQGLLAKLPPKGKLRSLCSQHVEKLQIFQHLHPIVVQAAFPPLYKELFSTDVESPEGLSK
#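 Stable Schneider cell line, Gal4 DNA-binding domain fused to ROR gamma, UAS-luciferase. Cmpd 1 hr RT → CuSO4 700 uM final → 20 hr RT → luciferase reagent 10 min → luminescence.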
# VP16 counter – inhibits Gal4-VP16 luciferase reporter, ROR gamma counter-screen | Drosophila S2 Gal4-VP16 UAS-luciferase, luminescence, 20 h | Potency, µM (highest dose often 53.6 µM), inactives show at the top dose activity, negative = inhibition, usual class: inhibitors | hit rate 3.5% among 310,000;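 also: Gal4-VP16 expression switched on by copper sulfate through the metallothionein promoter; potency is read from the fitted curve at half-maximal effect; nearly all actives have a fitted effect of over 50% in size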
# B2AR arrestin – beta2AR (human) beta-arrestin recruitment activity; P07550; beta-arrestin recruitment to beta2AR, cell-based reporter; Potency, µM (doses to about 46.1 µM), for inactives: at the top dose activation, usual class: activators; hit rate 0.02% among 330,000; AID 492947;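 also: potency is read from the fitted curve at half-maximal effect; 0% = DMSO controls and full agonism = EC100 isoproterenol or metaproterenol; nearly all actives have a fitted effect of over 65% in size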
# TSHR antagonist – antagonists of human thyroid stimulating hormone receptor | TSHR-expressing cells, TSH-stimulated cAMP HTRF, 2 h; active compounds read low | activity change, negative = inhibition, % at 11.5 µM | hit rate 0.2% among 330,000 | AID 504810;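 active = activity change below a set negative limit, meaning inhibition stronger than a set level, cut at about -70% in these data; inconclusive = activity change between two set negative limits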
#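 Freshly harvested TSHR cells receive pin-tooled compound, then EC80 TSH at 4nM final. After 2 hours at 37 deg C, antibody in lysis buffer and cAMP-d2 are added; 30 minutes at ambient temperature precede the HTRF read.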
# An asterisk follows results filed as active; ? = inconclusive; / = no result given; [ ] = remark or other dose. Unless noted, calls follow the shape of the dose curve; as a rule, active = well fitted curve in the direction sought with a large enough effect; inconclusive = small, poorly fitted or top-dose-only effect, or another doubt; inactive = no such curve, though single readings can be large; an effect the other way counts as inactive or inconclusive. Unless noted, % is scaled to controls: 0 for no effect and ±100 for the full control effect.
SMILES,ELG1 repair inh,RORg inh,VP16 counter,B2AR arrestin,TSHR antagonist
C=CC[n+]1c(-c2ccccc2)csc1NC(C)(C)C,0%,-13%,-3%,0%,4
COc1ccc(Cn2c(=S)[nH]c3ccccc32)cc1,4%,10µM*,?,0%,3
C=CCc1cccc(C2NC(C(=O)O)CCC2C)c1 (stereo not given),/,-6%[10 µM],-6%[10 µM],/,/
Cc1nnc(SC2CC(=O)N(c3ccccc3)C2=O)s1 (stereo not given),0%,1.1µM*,1µM*,0%,12
Fc1ccc(-n2c(Cc3cccs3)n[nH]c2=S)cc1Cl,-1%,14µM*,-6%,0%,-7
S=c1ccss1,/,13µM*,?,/,/
Nc1nonc1-n1nnc(C(=O)N/N=C/c2ccc(OCc3ccccc3F)cc2)c1CNc1ccccc1,?,-38%,-7%,0%,-1
CCOC(=O)C1CCN(c2cc3c(cc2NC(=O)c2ccccc2F)n(C)c(=O)n3C)CC1,?,-16%,6%,1%,-1
CSC[C@@H]1NC(=S)N(c2ccc(C)cc2)C1=O,-23%,28%,-29%,-1%,4
O=C(COc1cccc2cccnc12)N1CCc2ccccc2C1,0%,18%,9%,0%,8
CCOC(=O)C1=C(C)N(C)C(C)=C(C(=O)OCC)C1c1ccc(Cl)cc1,-6%,-25%,22µM*,1%,-9
COc1ccccc1-c1oc2ccccc2c(=O)c1O,/,20µM*,1%,/,/
O=C(CC1S/C(=N/N=C/c2cccs2)NC1=O)Nc1ccccc1F (stereo not given),?,8.9µM*,-23%,0%,-1
CCCC1(C)C(C#N)(C#N)C1(C#N)C#N,/,/,/,/,-24
COCC(C)NC(=S)NCCc1ccc(Cl)cc1Cl (stereo not given),-4%,1µM*,3.5µM*,3%,0
CC(NS(=O)(=O)c1ccc(OCC(=O)N2CCOCC2)c(Cl)c1)c1ccccc1 (stereo not given),15µM*,1%,-12%,0%,17
CC(=O)N1CCC2(CCN(Cc3nccs3)CC2)CC1,/,0%,-5%,/,/
CCOC(=O)N1CCC(n2c(=S)[nH]c3cc(OCC)c(OCC)cc3c2=O)CC1,-8%,5%,-8%,0%,2
CCOC(=O)c1c(NC(=O)CSc2nc3c(c(=O)n(C)c(=O)n3C)n2C(C)C)sc(C)c1C,21%,11%,-17%,0%,-3
COc1ccc(-c2c(C3C4C=CCC(C)C4C(=O)N3Cc3ccccc3)ccc3ccccc23)cc1OC (stereo not given),/,6%,6%,/,/
COc1ccc(NC(=O)c2cc3cc(OC)ccc3oc2=N)cc1,7%,-11%,-17%,0%,5
CCn1c(COc2ccccc2C)nnc1SCC(=O)O,3%,-1%,-10%,-1%,-2
COc1ccccc1C1CC(=O)Nc2cc3c(cc21)OCCO3 (stereo not given),9%,-14%,11µM*,-1%,24
O=C(NCc1ccccn1)C(=O)NCC1OCCN1S(=O)(=O)c1ccc(Br)cc1 (stereo not given),?,34%,25µM*,-1%,-25
COc1ccc(OC)c(NC(=O)NC2CCCCCCC2)c1,-1%,-10%,-12%,0%,-5
SMILES,ELG1 repair inh,RORg inh,VP16 counter,B2AR arrestin,TSHR antagonist
COc1ccc(/C=C2\NC(=S)N(CC3CCCO3)C2=O)c(OC)c1 (stereo not given),17%,16µM*,?,0%,-15
CCOC(=O)c1ccc(NC(=O)c2sc3nc4n(c(=O)c3c2C)CCC4)cc1,23µM*,23%,-1%,0%,-2
C=CCn1c(CCNC(=O)c2ccc(Cl)c(Cl)c2)nnc1SCCOc1ccc(OC)cc1,16µM*,?,?,0%,4
COc1cc(NC(=S)Nc2cccnc2)cc(OC)c1,7%,10µM*,?,0%,14
O=C(Nc1nc(-c2cc(F)ccc2F)cs1)c1ccccn1,0%,0.1µM*,1.3µM*,0%,-4
N=C1C(c2nc3ccccc3[nH]2)=C(O)CN1c1ccc(F)cc1,?,5µM*,-22%,0%,-6
CC(NC(=O)c1cccc(S(=O)(=O)N2CCN(Cc3ccccc3)CC2)c1)c1ccc(Cl)cc1 (stereo not given),?,/,/,0%,0
COc1ccc(-c2csc(NC(=O)c3ccco3)n2)cc1,?,?,25%,-1%,25
Cc1[nH]nc(-c2ccc(OCc3cnn(-c4ccccc4)c3)cc2O)c1Oc1ccc(F)cc1,8%,7.1µM*,10µM*,0%,-7
CCOc1ccc(S(N)(=O)=O)cc1-c1nc2c(C(C)(C)C)nn(C)c2c(=O)[nH]1,-11%,14%,5%,0%,6
O=c1c2ccccc2[nH]c(=S)n1CCN1CCN(Cc2ccccc2)CC1,1%,35µM*,?,0%,2
COc1ccc(CCNC(=O)CNC(=O)c2nn(-c3ccc(OC)c(OC)c3)c(=O)c3ccccc23)cc1OC,?,39%,0%,0%,0
O=C(Nc1cccnc1)c1ccc(Cl)c(S(=O)(=O)N2CCOCC2)c1,?,30%,-4%,0%,10
S=C(Nc1ccccc1Cl)N1CCCC(c2ccccc2)=N1,0%,-20%,1%,0%,-6
CCCNC(=O)NS(=O)(=O)c1ccc(Cl)cc1,1%,-7%,-8%,0%,-12
COc1ccc(/C=C2/CCCC(C(=O)C(F)(F)F)=C2O)cc1OC,0%,18µM*,?,0%,1
Cc1ccc(NC(=O)c2ccc(F)cc2F)cc1NS(C)(=O)=O,5%,12%,-9%,0%,-7
CCOC(=O)c1sc(NC(=O)C2CC(=O)N(c3ccc(OC)cc3)C2)nc1C (stereo not given),?,0%,-2%,0%,-6
CCCC(=O)NC(=S)Nc1ccc(N2CCN(C(=O)c3cccs3)CC2)cc1,16µM*,7.9µM*,?,0%,5
